We go through 40 compounds from PubChem BioAssay (Tox21).

The structures appear in SMILES notation. “And” between values parts separate entries of the source, which are not always exact repeats. Equal entries are not always repeated. Inconclusive results are not listed. Entries that show only a call come without a potency. A structure can be active in one record and inactive in another. The source made the active and inactive calls. The call rests on the fitted dose curve; in most records, active means well fitted cell-killing curve with a large enough effect in the repeat runs; inconclusive means weak or mixed curves, or effect the other way; inactive means flat fitted curve, though single readings scatter.
Potency means the concentration at half of the fitted maximal effect.

A short description of this experiment: qHTS assay to identify small molecule that activate the aryl hydrocarbon receptor (AhR) signaling pathway - cell viability counter screen (AID 743086). Further: nearly all actives have a fitted effect of over 45% in size. To be noted: HepG2-AhR-luc viability, CellTiter-Fluor, 24 h; series mostly up to 70.3 µM. From the text:
U.S. Tox21 Program National Center for Advancing Translational Sciences [NCATS] NIH Chemical Genomics Center [NCGC] U.S. Environmental Protection Agency [EPA] National Institutes of Environmental Health Sciences [NIEHS] National Toxicology Program [NTP] U.S. Food and Drug Administration [FDA] Tox21 Assay overview: The Aryl hydrocarbon Receptor (AhR), a member of the family of basic helix-loop-helix transcription factors, is crucial to adaptive responses to environmental changes. AhR mediates cellular responses to environmental pollutants such as aromatic hydrocarbons through induction of phase I and II enzymes but also interacts with other nuclear receptor signaling pathways A cell based HepG2-AhR-luc assay (HG2L7.5c1 cell line, developed by Dr. Michael S. Denison, University of California at Davis) was used to assess the activation of AhR. HepG2 (human hepatocellular carcinoma) cells were stably transfected with an Ah receptor-responsive firefly luciferase reporter gene plasmid containing 20 dioxin responsive elements and luciferase reporter gene. Increased luciferase activity can be used to identify the compounds that induce AhR activation. The cytotoxicity of the compounds screened against the HepG2-AhR-luc cell line was tested in parallel by measuring the cell viability using CellTiter-Fluor assay in the same wells.
Tox21 Assay Protocol Summary: 4000 cells in 5 uL/well were dispensed into white wall/solid bottom 1536-well plates using a Multidrop Combi (Thermo Fisher Scientific Inc., Waltham, MA) dispenser. After the assay plates were incubated at 37C for 5 h, 23 nL of compound or DMSO vehicle was transferred to the assay plates by a pintool station (Kalypsys, San Diego, CA). The plates were incubated at 37C for 24 hr. For cell viability measurement, 1 ul/well of CellTiter-Fluor reagent (Promega, Madison, WI) was added into the assay plates using a Flying Reagent Dispenser (FRD) (Aurora Discovery, CA),and then the assay plates were incubated at 37C for 30 min. The fluorescence intensity in the plates was measured using a ViewLux plate reader (PerkinElmer, Shelton, CT), followed by the addition of 4 uL of ONE-Glo Luciferase Assay reagent (Promega) using an FRD (Aurora Discovery). After the assay plates were incubated at room temperature for 30 min, luminescence intensity was measured using a ViewLux plate reader (Perkin Elmer).
For orientation: In qHTS, concentration-response curves come from the screen itself.
For `CN(CCOc1ccc(CC2SC(=O)NC2=O)cc1)c1ccccn1` (stereo not given), the Potency entry was “inactive”.
The entry for `O=C(c1ccc(O)cc1)c1ccc(O)cc1O` is “inactive”.
The entry for `CC1=C(/C=C/C(C)=C/C=C/C(C)=C/CO)C(C)(C)CCC1` is “inactive”.
For `COCC(=O)O` the value was “inactive”.
On to `Cc1ccc(C(=O)O)o1`, for which the Potency result was “inactive”.
The entry for `OCC#CCO` is “inactive”.
Take `CS(=O)(=O)c1ccc([C@@H](O)[C@@H](CO)NC(=O)C(Cl)Cl)cc1`: the Potency result was “inactive”.
The entry for `OC[C@@H](O)[C@H](O)[C@H](O)[C@@H](O)CO` is “inactive”.
Take `CC(=O)[C@@]1(O)CC[C@H]2[C@@H]3CCC4=CC(=O)CC[C@]4(C)[C@H]3CC[C@@]21C`: the Potency entry is “inactive”.
For `CCOC(=O)[C@H](CCc1ccccc1)N[C@@H](C)C(=O)N1Cc2ccccc2C[C@H]1C(=O)O`, the Potency result is “inactive”.
For `ClC1=C(Cl)C(Cl)(Cl)C(Cl)=C1Cl` the value was “inactive”; for `Cc1cc(=O)[nH]c(C(C)C)n1`, “inactive”; for `Oc1ccc(OCc2ccccc2)cc1`, “inactive”.
On to `O=C(Oc1ccccc1)c1ccc(O)cc1`, for which the Potency result is “inactive”.
Take `NCc1cccc(CN)c1`: the Potency result is “inactive”.
In the case of `O=[N+]([O-])C(CO)(CO)CO`, the Potency result was “inactive”.
Take `O=C(Cl)c1c(Cl)c(Cl)c(C(=O)Cl)c(Cl)c1Cl`: the Potency result is “inactive”.
For `O=C1N=C(O)CN1/N=C/c1ccc(-c2ccc([N+](=O)[O-])cc2)o1` the value was “inactive and 48.6 µM (active)”; for `CCCCC/C=C\C/C=C\CCCCCCCC(=O)OC`, “inactive”; for `CCOC(=O)/C=C\C(=O)OCC`, “inactive”.
`CCCCCCCCCC(=O)O`: the Potency result is “inactive”.
With `C/C=C(C)/C=C/C=C(C)C`, the Potency result is “inactive”.
Take `CC1CC(OC(=O)c2ccccc2O)CC(C)(C)C1` (stereo not given): the Potency entry was “inactive”.
Turning to `Cn1c([N+](=O)[O-])cnc1COC(N)=O`, the Potency entry was “inactive”.
The entry for `C=C(C)C(=O)OCCC[Si](OC)(OC)OC` is “inactive”; for `Nc1nc2ncc(CNc3ccc(C(=O)N[C@@H](CCC(=O)O)C(=O)O)cc3)nc2c(=O)[nH]1` it is “inactive”.
For the compound `COC(=O)c1ccccc1O`, the Potency entry is “inactive”.
As to `O=C(O)c1ccc([N+](=O)[O-])cc1`, the Potency entry is “inactive”.
For `Cc1ccc(N)c(S(=O)(=O)O)c1` the value was “inactive”.
On to `O=C(c1cc(O)c(O)c(O)c1)c1ccc(O)c(O)c1O`, for which the Potency was 30.5 µM (active).
As for `COC(=O)Nc1nc2ccc(Sc3ccccc3)cc2[nH]1`, the Potency result is “inactive”.
For `CNC[C@H](O)[C@@H](O)[C@H](O)[C@H](O)CO`, the Potency result was “inactive”.
As for `CC#C[C@]1(O)CC[C@H]2[C@@H]3CCC4=CC(=O)CCC4=C3[C@@H](c3ccc(N(C)C)cc3)C[C@@]21C`, the Potency entry is “inactive”.
Turning to `S=c1nc[nH]c2nc[nH]c12`, the Potency result is “inactive”.
For `O=c1c(-c2ccc(O)cc2)coc2cc(O)ccc12`, the Potency result is “inactive”.
Turning to `OC[C@@H](O)[C@@H](O)[C@H](O)[C@@H](O)CO`, the Potency result is “inactive”.
The entry for `Cc1cc(O)c2c(c1)C(=O)c1cc(O)cc(O)c1C2=O` is “inactive”; for `NC(=O)/N=N/C(N)=O` it is “inactive”; for `CCCCCCCCCCCCN` it is “inactive”.
For `O=S(=O)(O)CCS` the value was “inactive”.
